Screening data: PubChem, several laboratories
Compounds with a hit are over-represented: about 2.8% of the library has one in this group of screens.
KKLEB tox: counter-screen for CF NF-kB inhibitors: cytotoxicity. activity change (cytotoxicity), % at 5 µM. actives 0.36% (n = 360,000). AID 602141. KKLEB CF airway cells viability, ATPlite luminescence, overnight; active compounds read low; cells stimulated with P. aeruginosa culture filtrate;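 active = corrected activity change at or below -50% at 5 µM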
CF NFkB block: inhibitors of cystic fibrosis induced NF-kB | KKLEB NF-kB-GFP reporter, PAF-induced, GFP fluorescence overnight | inhibition, % at 5 µM | actives 0.86% (n = 360,000) | AID 588850;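 active = at least 50% inhibition at 5 µM, scaled per plate between neutral and stimulator controls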;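 also: PAF is a Pseudomonas aeruginosa culture filtrate used as stimulus; plate controls were PAF-stimulated DMSO wells for no effect and unstimulated DMSO wells for full effect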
Shn3 inh set2: Schnurri-3 reporter inhibition in Clone20 osteoblasts; AID 588674; Clone20 osteoblast Shn3 3'UTR firefly luciferase, 24 h; inhibition, % at 12.5 µM; actives 0.52% (n = 360,000);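 active = mean inhibition of at least 75% with every replicate also reaching 75%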;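 also: 0% = median of neutral control wells and 100% = pilot-screen positive control compound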
HIF-2a inh: inhibitors of HIF-2a; inhibition, % at 18.8 µM; 786-0 RCC cells HIF-2a reporter, luciferase luminescence, overnight; AID 624352; actives 0.72% (n = 360,000);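 active = inhibition of the luminescence signal of 40% or more relative to plate controls, in a single-dose primary screen at 18.75 µM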
Peg3 promoter: inhibitors of Peg3 promoter | actives 1.7% (n = 360,000) | inhibition, % at 20 µM | HeLa PEG-Prom luciferase reporter, luminescence, overnight;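 active = inhibition of at least 50% at 20 µM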
TRPM1 prom inh: reduces MITF-dependent TRPM1 promoter luciferase signal; SK-MEL-5 TRPM1 promoter luciferase, 24 h; actives 0.83% (n = 330,000); inhibition, % at 12.5 µM; AID 488899;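 active = mean inhibition across replicates of 60% or more, whatever share of single replicates reaches that level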
Numbers without * were called inactive; / = no result shown.

SMILES	KKLEB tox	CF NFkB block	Shn3 inh set2	HIF-2a inh	Peg3 promoter	TRPM1 prom inh
CC(C)c1ccc(NC(=O)CSc2nc(=O)[nH]c3c2CCCC3)cc1	-29	48	16	30	16	19
CCCCc1ccc(NC(=O)C(=O)NCCN2CCN(Cc3ccc([N+](=O)[O-])cc3)CC2)cc1	-24	1	94*	13	18	13
CCc1nnc(NC(=O)c2ccncc2)s1	1	16	-17	-22	-23	6
CCN(CC)c1ccc(S(=O)(=O)N2CCOCC2)cc1NC(=O)CSC(=S)N1CCCC1	-14	9	13	19	19	-2
CC[C@]12c3[nH]c4cc(CCC(=O)N(C)C)ccc4c3CCN1C(=O)[C@@H](CC(=O)NC/C=C(\C)CCC=C(C)C)C[C@@H]2C(=O)N1CCN(C(=O)c2ccco2)CC1	8	-138	87*	-79	21	51
O=[N+]([O-])c1ccc(C=Nc2ccc(Cl)c([N+](=O)[O-])c2)s1	-8	25	80	-3	81*	71*
CCOC(=O)N1CCN(S(=O)(=O)c2ccc(C(=O)Nc3nc4c(s3)CC(C)CC4)cc2)CC1 (configuration not stated)	-62*	38	37	1	34	12
Nc1nc2ccc(OC(F)(F)F)cc2s1	-56*	12	-52	-184	-169	-36
O=C1C=C(N2CCOCC2)c2cccc3cccc1c23	1	-16	3	-7	-20	/
O=S(=O)(c1ccccc1)c1nc(-c2ccccc2Cl)oc1NCCCN1CCOCC1	-7	16	16	0	19	6
O=C(NCc1cccs1)C1Cc2c(-c3ccc(Cl)cc3)ccnc2O1 (configuration not stated)	-18	31	-4	-22	-41	/
O=C(O)c1ccc(-c2ccc(-c3ccccc3)cc2)s1	-3	2	5	70*	85*	81*
C=CC[C@H](CC(=O)N[C@H](CO)Cc1ccccc1)C(=O)N[C@@H](COC(=O)[C@@H](CC=C)CC(=O)OC(C)(C)C)Cc1c[nH]c2ccccc12	9	2	8	7	63*	-8
CCCCCCc1cc2cc(C(=O)NC)c(=N)oc2cc1O	4	17	4	-13	16	-3
O=C(/C=C/c1ccc(Cl)c([N+](=O)[O-])c1)Nc1ccc(NC(=O)c2ccco2)cc1	0	9	-2	-13	61*	3
Cc1cc2c(cc1C)N(Cc1ccc(Cl)cc1)C1=NCCCN12	3	5	46	20	57*	51
O=C(NCCN1CCOCC1)c1cc([N+](=O)[O-])cc([N+](=O)[O-])c1	-2	24	15	22	19	19
O=[N+]([O-])c1ccccc1-c1ccc(/C=N/n2cnnc2)o1	10	-55	14	-15	15	1
COc1cccc(C(=O)Oc2ccccc2/C=C\C(=O)c2cc3ccccc3o2)c1	-13	-1	-62	-121	105*	20
CCN(CC)C(=O)Cn1cnc2sc(C)c(S(=O)(=O)N3CCC(C)CC3)c2c1=O	3	-8	-30	11	8	3
COc1cccc(NC(=O)COC(=O)c2c3c(nc4ccccc24)CCC(C)C3)c1 (configuration not stated)	0	-8	51	-52	71*	3
CCc1ccc(C2c3[nH]c4ccccc4c3CCN2C(=O)CNC(N)=O)cc1 (configuration not stated)	-7	-18	13	36	17	20
Nc1cccc(C(=O)NCCNC(=O)c2cccc(N)c2)c1	6	-7	-11	12	-7	-7
O=C1C(=O)N(c2nccs2)C(c2ccccc2F)/C1=C(\O)c1ccc2c(c1)OCCO2 (configuration not stated)	1	23	8	-49	-38	15
CN(C)CCCNC(=O)C[C@H]1C[C@H](C(=O)N2CCOCC2)[C@@]2(CCC3CCCC3)c3[nH]c4cc(-c5ccco5)ccc4c3CCN2C1=O	-3	26	-7	-9	95*	-3
SMILES	KKLEB tox	CF NFkB block	Shn3 inh set2	HIF-2a inh	Peg3 promoter	TRPM1 prom inh
O=C(Nc1ccccc1N1CCOCC1)c1ccc([N+](=O)[O-])s1	8	37	12	5	21	81*
Cc1cccc(C)c1OCC(=O)Nc1cccc(S(=O)(=O)N2CCCCCC2)c1	-9	-12	49	6	28	/
Cc1nc2ccccc2c(=O)n1-c1cccc(NC(=O)c2cccs2)c1	-11	18	-9	6	-4	-1
COC(=O)Cn1c(=O)c(C(=O)CCl)c(N)n(Cc2ccccc2)c1=O	5	28	/	30	81*	51
COc1ccc(NC(=O)COC(=O)CNC(=O)COc2ccccc2)cc1OC	14	-15	-1	-4	5	-4
CCOC(=O)c1ccc(NC2=CC(=O)C(=O)c3ccccc32)cc1	-72*	89*	31	-33	116*	75*
CN1CCN(C(=O)CCN2C(=O)/C(=C/c3ccccc3Cl)SC2=S)CC1	5	20	-60	12	59*	-3
C/C(=N\NC(=O)c1ccc(F)cc1)c1ccccn1	-10	-7	89*	-125	15	44
COc1ccc(C2c3ccc4ccccc4c3Oc3ncn(CCCO)c(=N)c32)cc1OC (configuration not stated)	-24	20	27	9	32	-13
CC12CCC(=O)C=C1C(F)CC1C2C(O)CC2(C)C1CCC2(O)C(=O)CO (configuration not stated)	33	76*	8	22	10	-23
O=C(NCc1ccccc1CN1CCOCC1)c1ccc(-n2cccn2)cc1	3	-8	2	0	-1	-5
N#C/C(=C/c1ccc(-c2ccc([N+](=O)[O-])cc2)o1)c1nnc(N2CCOCC2)n1-c1ccccc1	-3	-19	3	-8	67*	15
Cc1ccccc1-c1nc(SCc2cccnc2)c2c(=O)n(C)c(=O)n(C)c2n1	0	2	1	11	64*	5
Cc1ccc(S(=O)(=O)Nc2ccccc2C(=O)Nc2nc(-c3ccc(F)cc3)cs2)cc1	-58*	49	75	9	41	44
C=CCN=c1scc(-c2ccco2)n1/N=C/c1ccc(O)c(O)c1O	-7	23	91*	-109	-103	-26
O=C(On1c(-c2ccccc2)nc2ccccc2c1=O)c1ccco1	12	25	-2	-5	27	16
Cc1ccc(OCCOC(=O)c2cc(S(=O)(=O)N3CCCCC3)ccc2N2CCOCC2)cc1	-10	8	78	6	17	/
COc1ccc2sc3c(=O)[nH]c4ccccc4c3c2c1	-26	63*	9	17	25	46
COc1cccc(C(C)(O)c2nc(-c3ccc(S(C)(=O)=O)cc3)cs2)c1 (configuration not stated)	2	1	25	12	12	/
Cc1cc(C)c(C(N)=O)c(SCC(=O)c2cc(C)n(-c3cc(C)on3)c2C)n1	19	12	90*	6	-1	17
Cc1nn(C)c(Cl)c1CN1CCC(CO)(CC2CCCCO2)CC1 (configuration not stated)	1	1	-12	7	2	0
